Screening data (PubChem BioAssay)
BJeLR lethal – kills HRASV12-expressing BJeLR cells; AID 1554; BJeLR (HRASV12) viability, CellTiter-Glo ATP luminescence, 48 h; 300,000 tested, 0.17% active; inhibition, % (concentration not given with the values); in the data active = inhibition above about 50%
PrPC TRFRET – cell surface PrPC inhibition, primary TR-FRET screen | P04156 | TR-FRET read-out | inhibition, % at 13.8 µM | 370,000 tested, 0.43% active | AID 720596; in the data active = inhibition above about 24%
RN4220 kill – kills Staphylococcus aureus RN4220; S. aureus RN4220 growth, OD600, 16 h; inhibition, % (no concentration beside the values); 330,000 tested, 0.33% active; in the data active = inhibition above about 85%
3CLpro inhibitor – SARS-CoV 3CLpro protease inhibition. P0C6X7. recombinant SARS-CoV 3CLpro, quenched FRET peptide cleavage. inhibition, % at 6 µM. 290,000 tested, 0.14% active; in the data active = inhibition above about 12%
DUSP3 inh – DUSP3 (human) phosphatase inhibition; P51452; recombinant VHR phosphatase, pNPP absorbance; inhibition, % at 13.3 µM; 290,000 tested, 0.52% active; in the data active = inhibition above about 50%
Target sequence (P51452 whole entry, looked up): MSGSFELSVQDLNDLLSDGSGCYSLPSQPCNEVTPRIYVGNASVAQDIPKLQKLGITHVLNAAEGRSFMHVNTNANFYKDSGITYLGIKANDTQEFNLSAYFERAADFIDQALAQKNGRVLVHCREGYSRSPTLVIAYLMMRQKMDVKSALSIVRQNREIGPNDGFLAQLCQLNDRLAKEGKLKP
ugtP null kill – kills S. aureus RN4220 lacking UgtP; S. aureus RN4220 ugtP deletion, OD600 growth, 16 h; growth inhibition, % (concentration not given with the values); 330,000 tested, 0.54% active; in the data active = growth inhibition above about 68%
Numbers stand for hits; n = inactive; x = no result shown. In the library only some 1.4% were active in any assay of this set; here they are far more common.

SMILES | BJeLR lethal | PrPC TRFRET | RN4220 kill | 3CLpro inhibitor | DUSP3 inh | ugtP null kill
CCOc1cc(/C=C(\C#N)C(=O)Nc2cccc(C(=O)O)c2)ccc1OCc1ccc(Br)cc1 | n | n | n | n | 52.9 | n
Cc1cc(O)c(NC(=O)c2cc([N+](=O)[O-])ccc2Cl)cc1C | n | n | n | n | n | n
CC(C)(C)C(=O)C(C#N)=Cc1ccc(O)cc1 | x | x | n | x | x | n
ON=Cc1cc(Br)ccc1OCc1ccccc1F | x | x | n | x | x | 87.4
Cc1ccc(OCC(=O)N/N=C\c2c(C)[nH]n(-c3ccccc3)c2=O)c([N+](=O)[O-])c1 | n | n | x | n | 56 | x
C=C(C)COc1ccc(-c2[nH]ncc2-c2ccccc2)c(O)c1 | n | n | n | n | n | 83.9
CC1CN(C(=O)C=Cc2ccccc2[N+](=O)[O-])CC(C)O1 (centres undefined) | x | x | n | x | x | n
Cc1cc(OCC(=O)NC2CC(C)(C)NC(C)(C)C2)c2c(C)cc(=O)oc2c1 | n | n | n | n | 56 | n
CCC(C)C1CNC(=S)N1CCC12CC3CC(CC(C3)C1)C2 (centres undefined) | x | x | n | x | x | n
CC(C)C(Nc1ccc(S(=O)(=O)N2CCOCC2)cc1[N+](=O)[O-])C(=O)OCC(N)=O (centres undefined) | x | x | n | x | x | n
Cc1ccc(CS(=O)Cc2ccc(C(=O)N3CCN(c4ccccc4)CC3)o2)cc1 (centres undefined) | n | n | n | n | n | n
COc1ccc(S(=O)(=O)N(C)CC2Oc3ccc(NS(=O)(=O)c4ccc(F)cc4)cc3C(=O)N(C(C)CO)CC2C)cc1 (centres undefined) | x | x | n | x | x | n
Cc1ccc(N/C(N)=N/c2nc(CSc3nnc(N)s3)cc(=O)[nH]2)cc1 | n | n | n | n | 53 | n
COc1ccc(C=NNC(=O)c2cccc([N+](=O)[O-])c2)cc1OS(=O)(=O)c1ccccc1 | x | x | n | x | x | n
Cc1cc2c(cc(C(=O)O)n2C)s1 | n | n | n | n | n | n
O=C(Cn1nc(-c2ccc(Cl)cc2)ccc1=O)NCC1COCCO1 (centres undefined) | n | n | n | n | 52.0 | n
CCOC(=O)c1sc(NC(=O)C2CC2)cc1C | n | n | n | n | n | n
Cc1ccc(N(C(=O)c2ccco2)C(C(=O)NC2CCCC2)c2cccnc2)cc1C (centres undefined) | n | n | n | n | n | n
C#CCOCCOCCOCCNc1nc(N2CCN(C(=O)C(CCC(=O)O)n3cc(C(N)C(C)CC)nn3)CC2)nc(N2CCN(C(=O)C(C(C)CC)n3cc(C(N)Cc4ccc(O)cc4)nn3)CC2)n1 (centres undefined) | x | x | n | x | x | n
c1ccc(-c2nnsc2-c2ccccc2)cc1 | n | n | n | n | n | n
Cc1cc(-c2nn(-c3ccccc3F)cc2CN2CCCC(CO)C2)c(C)s1 (centres undefined) | n | n | n | n | n | n
Cn1nnnc1SCC1=C(C(=O)O)N2C(=O)C(NC(=O)Cn3nc(C(F)F)cc3C3CC3)C2SC1 (centres undefined) | n | n | 100 | n | n | 101
O=C(c1ccc(F)cc1)N1CCC2(CC1)NCCc1[nH]cnc12 | n | n | n | n | 55.6 | n
CC(C)=CCC12Oc3cc(O)ccc3C1(O)Oc1cc(O)c([C@H]3C=C(C)CC(c4ccc(O)cc4O)[C@H]3C(=O)c3ccc(O)cc3O)c(O)c1C2=O (some centres undefined) | n | x | 96.2 | x | x | 100.3
Cc1ccccc1S(=O)(=O)N1CC(C(=O)O)=CCC1c1ccc(Cl)cc1 (centres undefined) | x | x | n | x | x | n
SMILES | BJeLR lethal | PrPC TRFRET | RN4220 kill | 3CLpro inhibitor | DUSP3 inh | ugtP null kill
CN(c1ccccc1)S(=O)(=O)c1ccc(NC(=O)c2ccc(-c3ccccc3)cc2)cc1 | n | n | n | n | n | n
CC1C/C(=C/c2cccn2C)C(=O)/C(=C/c2cccn2C)C1 (centres undefined) | n | n | n | n | n | n
Cc1ccc(NC(=O)N2CCCc3ccccc32)cc1C | n | n | n | n | 52.8 | n
CSc1ccc(C(=O)C2CCCN(Cc3cccnc3)C2)cc1 (centres undefined) | n | n | x | n | 58 | x
O=C1NN(c2ccccc2)C(=O)/C1=C/c1ccc(Sc2cccc3ccccc23)o1 | n | n | n | n | 51 | n
COc1ccc(C(=O)c2ccc(Cl)c([N+](=O)[O-])c2)cc1 | 66.7 | n | n | n | n | n
COc1ccc(Nc2nc(-c3ccccc3O)nc3ccccc23)cc1 | n | n | n | n | x | 94
CCN(CC)C(=O)C=Cc1ccccc1 | x | x | n | x | x | n
C[C@@]12C(=O)N(CC3CC3)CC(=O)N1C(C=Cc1ccccc1)C1C(=O)N(c3ccccc3)C(=O)C12 (some centres undefined) | x | x | n | x | x | n
COc1ccc(C2=NN(c3nc4ccccc4s3)C(=O)C2=CN(C)C)cc1 | x | x | n | x | x | n
CC1CC2C(C(O)C[C@@]3(C)C2CC[C@]3(O)C(=O)CO)[C@@]2(C)C=CC(=O)C=C12 (some centres undefined) | x | x | n | x | x | n
Cc1ccc(CN2C(=O)/C(=C\c3ccc(C(=O)NCc4cccnc4)cc3)Oc3ccccc32)cc1 | 113 | n | n | n | n | n
CN(C)S(=O)(=O)c1ccc(N2CCCC2)c(C(=O)NCC(=O)Nc2ccc(F)c(F)c2)c1 | x | n | n | x | x | n
CSc1ccc(C(=O)C2CCCN(C(=O)CCc3cnn(C)c3)C2)cc1 (centres undefined) | n | n | n | n | 50 | n
CC(C=Cc1cccnc1)=CC(=O)O | x | x | n | x | x | n
Nc1nc(CCl)nc(Nc2ccc3ccccc3c2)n1 | 114 | n | n | n | n | n
CCCCc1nnc(NC(=O)CSCc2cc(=O)n3c(C)csc3n2)s1 | n | n | n | n | n | n
Cc1cc(C)c(C(=O)NNC(=O)c2cccnc2)c(C)c1 | n | n | n | n | 56.2 | n
ON=Cc1cc(Br)ccc1OCc1cccc(F)c1 | x | x | n | x | x | 82.5
CCn1cc(/C=C(\NC(=O)c2ccc(OC)c(OC)c2)C(=O)N2CCN(C)CC2)c2ccccc21 | n | n | n | n | 57 | n
CCCCn1c(=O)c(C(=O)Nc2ccccc2S(N)(=O)=O)c(O)c2ccccc21 | n | n | 93 | n | n | n
O=C(CCCOc1ccccc1)Nc1cccc(S(=O)(=O)N2CCCCC2)c1 | x | n | n | x | x | n
COC(=O)[C@@]1(Cc2ccc(F)cc2)C2c3cc(C(=O)N4CCCC4)n(CCc4ccc(O)c(O)c4)c3CC2CN1C(=O)c1ccccc1 (some centres undefined) | x | x | n | x | x | n
O=c1[nH]c(-c2ccccc2)cn1C1CCN(Cc2ccc(-c3nc4ccc(Br)cc4nc3-c3ccccc3)cc2)CC1 | x | 31 | x | x | x | x
